Assay [1] is described as follows: qHTS assay to identify small molecule agonists of the NFkB signaling pathway - cell viability counter screen (AID 1159515). Also: nearly all actives have a fitted effect of over 55% in size. Also: potency is read from the fitted curve at half-maximal effect. A digest of the protocol: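 Plate 2,000 NFkB-bla ME-180 cells/well; incubate overnight. Add compounds, 5 hr at 37 C. Add FRET substrate, 1.5 hr RT. Add CellTiter-Glo, 30 min RT; read luminescence.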
In general terms: In qHTS, concentration-response curves come from the screen itself.

Assay [2] is described as follows: qHTS assay to identify small molecule agonists of the endoplasmic reticulum stress response signaling pathway (AID 1159516; active = well fitted activation curve with a large enough effect in the signal ratio in the repeat runs, not every such curve was filed as active; the % refers to the signal ratio). A digest of the protocol:
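Beta-lactamase expression from the ER stress response element in HeLa reporter cells is quantified with the LiveBLAzer B/G FRET substrate, read at 405 nm excitation after 2 hr at room temperature, following 5 hr compound treatment at 37 C.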

Assay [3] is described as follows: qHTS assay to identify small molecule agonists of the endoplasmic reticulum stress response signaling pathway - cell viability counter screen (AID 1159517). Also: nearly all actives have a fitted effect of over 50% in size. Also: potency is read from the fitted curve at half-maximal effect. A digest of the protocol: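 Cytotoxicity of test compounds toward ESRE-bla HeLa cells was assessed after 5 hr exposure. The luminescent CellTiter-Glo signal was measured 30 min after reagent addition.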
A short description of assay [4]: qHTS assay to identify small molecule antagonists of the retinoid-related orphan receptor gamma (ROR-gamma) signaling pathway - cell viability counter screen (AID 1159520; active = well fitted curve in the direction sought with a large enough effect in the repeat runs; an effect the other way counts as inactive or inconclusive; also: nearly all actives have a fitted effect of over 50% in size; also: potency is read from the fitted curve at half-maximal effect). The method, boiled down: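 Tet-on ROR gamma CHO cells (1,000/well) were plated 4 hr, given compounds in DMSO for 2 hr at 37 C, then induced with 1 uM final doxycycline for 16 hr. Viability was read as ATP by CellTiter-Glo luminescence after 30 min.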

The target in assay [5] is Nuclear receptor ROR-gamma (Homo sapiens) (UniProt P51449). Kind of assay: qHTS assay to identify small molecule antagonists of the retinoid-related orphan receptor gamma (ROR-gamma) signaling pathway (AID 1159521; active = well fitted curve in the direction sought with a large enough effect in the repeat runs; an effect the other way counts as inactive or inconclusive; also: nearly all actives have a fitted effect of over 50% in size; also: potency is read from the fitted curve at half-maximal effect). A digest of the protocol:
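CHO Tet-on RORγ, RORE-luc reporter. Cpd 2 h pre-incubation, then dox hyclate 1 uM final, 16 h, 37 C/5% CO2. ONE-Glo luminescence; decrease = antagonist.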

Assay [6] can be described thus: qHTS assay to identify small molecule agonists of the AP-1 signaling pathway - cell viability counter screen (AID 1159525). Also: nearly all actives have a fitted effect of over 55% in size. Also: potency is read from the fitted curve at half-maximal effect. The method, boiled down:
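Each titration point was normalised to DMSO and tetra n-octyl ammonium bromide controls. The read was Cell Titer Glo luminescence after 30 min at RT, following 5 h compound exposure of ME-180 AP-1-bla cells at 37 °C.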

Assay [7] is described as follows: qHTS assay to identify small molecule agonists of the AP-1 signaling pathway (AID 1159526). Also: potency is read from the fitted curve at half-maximal effect.
In assay [8] the target is Retinoic acid receptor RXR-alpha (Homo sapiens) (UniProt P19793). Kind of assay: qHTS assay to identify small molecule agonists of the RXR signaling pathway (AID 1159527). Also: nearly all actives have a fitted effect of over 35% in size. Also: potency is read from the fitted curve at half-maximal effect. The method, boiled down:
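Read-out: beta-lactamase FRET ratio (405 nm excitation, 460 and 530 nm emission) after 2 hr substrate loading at room temperature. Cells were RXR-alpha-UAS-bla HEK 293T treated with compounds for 16 hr in 2% charcoal-stripped FBS medium.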

A short description of assay [9]: qHTS assay to identify small molecule agonists of the RXR signaling pathway - cell viability counter screen (AID 1159529; active = well fitted curve in the direction sought with a large enough effect in the repeat runs; an effect the other way counts as inactive or inconclusive; also: nearly all actives have a fitted effect of over 50% in size; also: potency is read from the fitted curve at half-maximal effect). A digest of the protocol: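 HEK 293T RXRa-bla cells, 2% CS-FBS; 5 h settle; cpd 16 h 37 C, 5% CO2; CellTiter-Glo 30 min RT, luminescence. Tetraoctyl ammonium bromide as positive control.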

Where “and” joins values, the source holds several entries; their conditions need not be identical. Identical values can stand only once. Records with an inconclusive call do not appear. The source holds several records for some structures; these can differ, active in one and inactive in another. Calls of active or inactive are those of the source. Unless noted, calls follow the shape of the full dose curve.

Chain of Retinoic acid receptor RXR-alpha (Homo sapiens) (P19793 whole entry, looked up): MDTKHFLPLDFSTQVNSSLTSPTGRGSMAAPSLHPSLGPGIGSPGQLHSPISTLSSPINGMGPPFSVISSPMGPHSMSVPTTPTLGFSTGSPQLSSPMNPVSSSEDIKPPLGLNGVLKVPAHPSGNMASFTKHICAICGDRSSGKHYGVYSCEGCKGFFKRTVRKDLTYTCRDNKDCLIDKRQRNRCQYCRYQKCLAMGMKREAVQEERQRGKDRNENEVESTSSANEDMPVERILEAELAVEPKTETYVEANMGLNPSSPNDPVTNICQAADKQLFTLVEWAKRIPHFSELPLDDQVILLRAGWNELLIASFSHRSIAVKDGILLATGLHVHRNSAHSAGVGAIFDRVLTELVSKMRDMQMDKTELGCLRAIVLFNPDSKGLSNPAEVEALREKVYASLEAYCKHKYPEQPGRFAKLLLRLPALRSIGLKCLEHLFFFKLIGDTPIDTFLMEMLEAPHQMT

For the compound `CN(C)CCOC(C)(c1ccccc1)c1ccccn1` (stereo not drawn), the Potency result in assay [1], in assay [2], in assay [3], in assay [4], in assay [5] and in assay [6] was “inactive” each time. The Potency entry in assay [7], in assay [8] and in [9] was “inactive” throughout.

`Cn1c(=O)c2c(ncn2C)n(C)c1=O`: the Potency entry in [1], in assay [2], in assay [3], in [4], in [5] and in [6] was “inactive” each time. The Potency result in assay [7], in [8] and in assay [9] was “inactive” each time.

`CCCC[P+](CCCC)(CCCC)CCCC`: the Potency entry in [1], in [2], in [3], in assay [4], in assay [5] and in assay [6] was “inactive” in each case. Moreover, the Potency entry in assay [7], in [8] and in assay [9] was “inactive” throughout.

In the case of `C/C=C/C=C/C(=O)O`, the Potency entry in assay [1], in assay [2], in assay [3], in assay [4], in assay [5] and in assay [6] was “inactive” in each case. The Potency result in assay [7] and in assay [9] was “inactive” in each case. Besides, the Potency entry in assay [8] was “inactive and 49 µM (active)”.

Take `NS(=O)(=O)O`: the Potency entry in [1], in [2], in assay [3], in assay [4], in assay [5] and in assay [6] was “inactive” throughout. The Potency entry in assay [7], in assay [8] and in assay [9] was “inactive” each time.

As to `O=S1(=O)OC(c2ccc(O)cc2)(c2ccc(O)cc2)c2ccccc21`, the Potency result in assay [1], in assay [2], in assay [3], in [4], in assay [5] and in assay [6] was “inactive” in each case. Also, the Potency result in [7], in [8] and in assay [9] was “inactive” in each case.

With `NC1CCCCC1`, the Potency entry in [1], in assay [2], in assay [3], in assay [4], in assay [5] and in [6] was “inactive” throughout. The Potency entry in assay [7], in assay [8] and in assay [9] was “inactive” in each case.

Regarding `CS(=O)(=O)OCCCCOS(C)(=O)=O`, the Potency result in assay [1], in [2], in assay [3], in assay [4], in [5] and in assay [6] was “inactive” in each case. In addition, the Potency result in assay [7] and in assay [9] was “inactive” each time. In addition, the Potency result in assay [8] is “inactive and 17.4 µM (active)”.

Take `O=C1NC(=O)C(c2ccccc2)(c2ccccc2)N1`: the Potency result in assay [1], in [2], in [3], in assay [4], in assay [5] and in assay [6] was “inactive” each time. Also, the Potency entry in assay [7], in assay [8] and in assay [9] was “inactive” throughout.

Consider `CCCc1cc(=O)[nH]c(=S)[nH]1`, for which the Potency entry in assay [1], in [2], in assay [3], in [4], in assay [5] and in [6] was “inactive” throughout. In addition, the Potency result in assay [7], in [8] and in [9] was “inactive” each time.

As to `NS(=O)(=O)c1cc2c(cc1Cl)NCNS2(=O)=O`, the Potency entry in assay [1], in assay [2], in assay [3], in assay [4], in [5] and in assay [6] was “inactive” each time. In addition, the Potency entry in assay [7], in assay [8] and in assay [9] was “inactive” each time.

Turning to `COc1ccc(C(Cl)=C(c2ccc(OC)cc2)c2ccc(OC)cc2)cc1`, the Potency entry in assay [1], in [2], in assay [3], in assay [4], in [6] and in assay [7] was “inactive” in each case. In addition, the Potency result in [8] and in assay [9] was “inactive” throughout. Moreover, the Potency in [5] is 19.2 µM (active).

For `CC12CCC(CC1)C(C)(C)O2`, the Potency result in assay [1], in assay [2], in assay [3], in [4], in [5] and in assay [6] was “inactive” throughout. In addition, the Potency entry in assay [7], in assay [8] and in [9] was “inactive” each time.

Consider `CN(C)CCOC(c1ccccc1)c1ccccc1`, for which the Potency entry in [1], in assay [2], in assay [3], in assay [4], in assay [5] and in [6] was “inactive” each time. Also, the Potency result in assay [8] and in [9] was “inactive” throughout. Further, in [7], the Potency was 49.3 µM (active).

As for `Nc1c2c(nc3ccccc13)CCCC2`, the Potency result in assay [1], in assay [3], in assay [4], in assay [5], in assay [6] and in [7] was “inactive” in each case. Also, the Potency result in [8] and in [9] was “inactive” in each case.

As for `CC(C)c1c(C(=O)Nc2ccccc2)c(-c2ccccc2)c(-c2ccc(F)cc2)n1CC[C@@H](O)C[C@@H](O)CC(=O)O`, the Potency result in assay [1], in assay [2], in assay [3], in [6], in [7] and in assay [8] was “inactive” throughout. The Potency result in [9] was “inactive”. For the same compound, in assay [5], the Potency is 1.86 µM (active) and 11.4 µM (active) and 2.66 µM (active).

`Cc1c(C(=O)O)c(O)cc2c1C(=O)c1c(O)c([C@@H]3O[C@H](CO)[C@@H](O)[C@H](O)[C@H]3O)c(O)c(O)c1C2=O`: the Potency entry in [1], in assay [2], in assay [3], in assay [4], in assay [5] and in assay [6] was “inactive” each time. In addition, the Potency result in [7], in assay [8] and in assay [9] was “inactive” in each case.

With `O=C1OC2(c3ccccc31)c1cc(Br)c(O)c(Br)c1Oc1c2cc(Br)c(O)c1Br`, the Potency entry in [1], in [3], in assay [4], in [5], in assay [6] and in assay [7] was “inactive” each time. In addition, the Potency result in [9] is “inactive”.

As for `CCCCCCCCCCCCCCCC[N+](C)(C)Cc1ccccc1`, the Potency in [1] is 56.7 µM (active) and 49.8 µM (active) and 21.3 µM (active); in [3] it was 25.3 µM (active) and 39.6 µM (active); in assay [4], 70.8 µM (active) and 55.5 µM (active) and 29.8 µM (active); in assay [5] it was 56.2 µM (active) and 27.8 µM (active) and 13.3 µM (active); in assay [6], 40.1 µM (active) and 49.8 µM (active) and 23.9 µM (active); in [9] it was 17.9 µM (active) and 14 µM (active) and 4.25 µM (active).

As to `CCOc1ccc(NC(C)=O)cc1`, the Potency entry in [1], in [2], in assay [3], in assay [4], in assay [5] and in assay [6] was “inactive” each time. In addition, the Potency result in assay [7], in [8] and in assay [9] was “inactive” in each case.

For the origin of these results see PubChem BioAssay (Tox21).
